Compound activity (PubChem)
AmpC detergent – inhibitors of E. coli AmpC beta-lactamase with detergent; P00811; AmpC hydrolysis of nitrocefin, absorbance 480 nm, 0.01% Triton; Potency, µM (titrated, usually from 114 µM), inactives show at the highest dose activity change, negative = inhibition, usual class: inhibitors; actives 0.041% (n = 370,000); AID 485294;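 also: 0% = no-compound wells and -100% = no-enzyme wells; nearly all actives have a fitted effect of over 25% in size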
Target sequence (P00811 whole entry, looked up): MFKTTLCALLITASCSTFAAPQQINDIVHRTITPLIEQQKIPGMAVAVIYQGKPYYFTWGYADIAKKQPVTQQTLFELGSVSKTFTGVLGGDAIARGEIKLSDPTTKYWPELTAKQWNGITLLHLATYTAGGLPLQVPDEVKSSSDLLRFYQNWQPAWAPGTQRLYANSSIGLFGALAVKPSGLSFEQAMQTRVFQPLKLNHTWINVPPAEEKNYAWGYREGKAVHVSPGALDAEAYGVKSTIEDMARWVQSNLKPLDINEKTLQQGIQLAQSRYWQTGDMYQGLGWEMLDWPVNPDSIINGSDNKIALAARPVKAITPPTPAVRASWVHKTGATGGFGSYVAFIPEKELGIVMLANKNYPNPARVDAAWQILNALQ
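20 mM phosphate pH 7.0 + 0.01% (detergent screen) or 0.0001% Triton X-100; 5.3 nM AmpC reagent; cpd preinc 15 min RT; nitrocefin (800 uM stock) to start; A480 q20 s × 4 min; Activity was normalised to no-enzyme and no-compound control wells.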
AmpC inh no detg – AmpC beta-lactamase inhibition without detergent; actives 0.52% (n = 330,000); P00811; Potency, µM (series often up to 57.1 µM), for the others: at the top dose activity change, negative = inhibition, hits mostly inhibitors; AmpC nitrocefin hydrolysis, absorbance 480 nm, 0.0001% Triton;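 also: plate controls were no compound for no effect and no enzyme for full effect; nearly all actives have a fitted effect of over 20% in size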
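AmpC (5.3 nM in the dispensed reagent) in 20 mM phosphate pH 7.0 with 0.01% (detergent screen) or 0.0001% Triton X-100 was preincubated with compounds for 15 min at room temperature. Nitrocefin was then added from an 800 uM solution, and hydrolysis was followed at 480 nm.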
Sm TGR block – S. mansoni TGR enzyme inhibition | Potency, µM (doses to about 114 µM), inactives show top-dose activity change, negative = inhibition, actives largely listed as inhibitors | purified TGR, DTNB reduction, TNB absorbance 405 nm | actives 3% (n = 360,000) | Q962Y6; also: nearly all actives have a fitted effect of over 60% in size
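Kinetic colorimetric format: TGR-catalysed, NADPH-driven DTNB reduction monitored via TNB absorbance. Enzyme dispensed at 20 nM; compound exposure 15 min at room temperature before reaction start.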
Numbers without * were called inactive. Hits are enriched below; roughly 3.3% of the tested compounds scored in any of these assays. Calls follow the shape of the dose curve; as a rule, active = well fitted curve in the direction sought with a large enough effect; inconclusive = small, poorly fitted or top-dose-only effect, or another doubt; inactive = no such curve, though single readings can be large; an effect the other way counts as inactive or inconclusive. Unless noted, % is scaled to controls: 0 for no effect and ±100 for the full control effect; potency is read from the fitted curve at half-maximal effect.

CCC(=O)Nc1nc2n(n1)C(c1ccc(OC)cc1)C=C(c1ccccc1)N2 (configuration not stated) was read as AmpC detergent 4%, AmpC inh no detg 2% and Sm TGR block 4.5µM*.
CCOC(=O)c1ccc(NC(=O)C(C)Sc2nc(=O)cc(N)n2CCc2ccccc2)cc1 (configuration not stated) was read as AmpC detergent 0% and Sm TGR block 0%.
Screening O=C(Nc1cccc(C(=O)O)c1)/C(=C\c1ccco1)NC(=O)c1ccc(Br)o1 returned AmpC detergent -2%, AmpC inh no detg -17% and Sm TGR block 50µM*.
Screening O=C1CC(N2CCN(CCc3ccccn3)CC2)C(=O)N1c1ccc(Cl)cc1 (configuration not stated) returned AmpC detergent -2%, AmpC inh no detg -4% and Sm TGR block -31%.
`Cc1c(Cl)cccc1NC(=O)c1ccc(NC(=O)N2CCSc3ncccc32)cc1` gave AmpC detergent 15% and Sm TGR block 3%.
COc1ccc(-n2nc(C(=O)N3CCC(C)CC3)c3c4ccccc4n(C)c3c2=O)cc1Cl was read as AmpC detergent 4% and Sm TGR block -2%.
Screening CCN1CCN(CCCNC(=O)c2cc3c(s2)-c2c(C)cccc2OC3)CC1 returned AmpC detergent 2% and Sm TGR block -8%.
For CCOc1ccccc1CNC(=O)c1ccc2nc(N3CCC(C)CC3)sc2c1 the results were AmpC detergent 0% and Sm TGR block 0%.
Screening CCOC(=O)c1c(C)n(C(=O)c2ccco2)c(=O)n1C(=O)c1ccco1 returned AmpC detergent -7%, AmpC inh no detg -15% and Sm TGR block 35µM*.
For CCSc1nc(-c2ccccc2OC)nc2c1Cc1c(CO)cnc(C)c1O2 the results were AmpC detergent 4% and Sm TGR block -5%.
Screening COc1cccc(CNC(=O)c2ccc(NC(=O)N3CCCCc4ccccc43)cc2)c1OC returned AmpC detergent 15% and Sm TGR block 7%.
For O=C1CC(N2CCCCCC2)C(=O)N1c1ccc2c(c1)OCO2 (configuration not stated) the results were AmpC detergent -8%, AmpC inh no detg -25% and Sm TGR block 7.9µM*.
For COC(=O)C1CCN(c2c([N+](=O)[O-])cc(C(F)(F)F)cc2[N+](=O)[O-])CC1 the results were AmpC detergent 3%, AmpC inh no detg 0.25µM* and Sm TGR block 4%.
For COc1ccc(C(C)=O)cc1COc1ccc(-n2cnnn2)cc1 the results were AmpC detergent -12%, AmpC inh no detg 11% and Sm TGR block 20µM*.
Screening CCOc1ccc(NC(=O)CN(C)S(=O)(=O)c2ccc3[nH]c4c(c3c2)CCCC4)cc1 returned AmpC detergent -6% and Sm TGR block 3%.
`Cc1ccc(-n2cccc2/C=C2/NC(=O)N(CC(=O)Nc3cccc(C)c3)C2=O)cc1` gave AmpC detergent inconclusive, AmpC inh no detg 32µM* and Sm TGR block -23%.
For CCOc1ccc(NC(=O)c2ccco2)cc1 the results were AmpC detergent -4%, AmpC inh no detg -8% and Sm TGR block -9%.
Screening Cc1cc(C)cc(N(C)S(=O)(=O)c2nnc(NC(=O)COc3ccc(Cl)cc3)s2)c1 returned AmpC detergent 21% and Sm TGR block 2%.
Cc1ccn2c(=O)cc(COc3cccc(NC(=O)Nc4cccc(Cl)c4C)c3)nc2c1 was read as AmpC detergent 3% and Sm TGR block -3%.
Screening NS(=O)(=O)c1ccc(-c2ccc(C=O)o2)cc1 returned AmpC detergent 0%, AmpC inh no detg -17% and Sm TGR block -5%.
Screening COCCNC(=O)c1ccc2c(c1)N(Cc1cc(C)ccc1C)C(=O)c1ccccc1S2(=O)=O returned AmpC detergent -5% and Sm TGR block 3%.
For O=C(Nc1ccc(S(=O)(=O)Nc2ncccn2)cc1)c1cc(=O)c2ccccc2o1 the results were AmpC detergent 12% and Sm TGR block -5%.
For CCCCC(=O)NC(=S)Nc1ccc(S(=O)(=O)N2CCCC2)cc1 the results were AmpC detergent -11%, AmpC inh no detg 13µM* and Sm TGR block 7%.
`CCOc1ccc(/C=C/c2nc(C#N)c(NC(C)c3ccccc3)o2)cc1` (configuration not stated) gave AmpC detergent 11% and Sm TGR block -5%.
`Cc1oc(-c2ccc(Cl)cc2)[n+]([O-])c1C` gave AmpC detergent -13%, AmpC inh no detg -15% and Sm TGR block 50µM*.
Screening CC(=O)c1ccc(-n2c(CCC(=O)O)ccc2-c2ccc(C)cc2)cc1 returned AmpC detergent -2%, AmpC inh no detg -8% and Sm TGR block 18µM*.
Screening COc1ccccc1NC(=O)Cn1c(=O)n(CCc2ccccc2)c(=O)c2c3c(sc21)CN(C(C)=O)CC3 returned AmpC detergent 3% and Sm TGR block 2%.
Cc1ccc(C(=O)NCCC(C)C)cc1NC(=O)c1nsc2ccccc12 was read as AmpC detergent 10% and Sm TGR block 3%.
`Cc1ccc(C(=O)Oc2cc(N)n(S(=O)(=O)c3ccc(C)cc3)n2)cc1` gave AmpC detergent inconclusive, AmpC inh no detg -57% and Sm TGR block -1%.
For CCOC(=O)C1(CCOc2ccccc2)CCN(Cc2ccc(O)c(OCC)c2)CC1 the results were AmpC detergent -13%, AmpC inh no detg 34% and Sm TGR block 45µM*.
CC(C)C[C@H](N)c1nnc(S(=O)(=O)Cc2ccc(F)cc2)o1 was read as AmpC detergent 1.4µM*, AmpC inh no detg 2µM* and Sm TGR block 1µM*.
For Cc1cc(C)n(-c2nc3cc(Cl)ccc3nc2N2CCN(c3ccccc3F)CC2)n1 the results were AmpC detergent 14% and Sm TGR block 6%.
For CC(C)CNS(=O)(=O)c1ccc(CCC(=O)NCc2ccncc2)cc1 the results were AmpC detergent 0%, AmpC inh no detg -14% and Sm TGR block 8%.
`CCOC(=O)c1c(Nc2cc(C)cc(C)c2)nnc(-c2ccccc2)c1-c1ccccc1` gave AmpC detergent 18% and Sm TGR block 8%.
Screening Cc1ccc(NC(=S)NCc2ccc3c(c2)OCO3)cc1 returned AmpC detergent inconclusive, AmpC inh no detg -33% and Sm TGR block -12%.
O=C(COC(=O)c1ccc([N+](=O)[O-])s1)Nc1ccccc1 was read as AmpC detergent -6%, AmpC inh no detg -8% and Sm TGR block inconclusive.
For CC(=O)N1N=C(c2ccco2)CC1c1cc2cc(C)ccc2nc1Cl (configuration not stated) the results were AmpC detergent -15%, AmpC inh no detg -14% and Sm TGR block inconclusive.
CCN(CC)c1cc(Cl)c2nonc2c1N was read as AmpC detergent 2%, AmpC inh no detg -24% and Sm TGR block -2%.
Screening Cc1c(C(=O)NCc2cccc(F)c2)oc2c1-c1[nH]ncc1CC2 returned AmpC detergent -7% and Sm TGR block -10%.
Screening CCCc1nn2c(=O)c(C(c3ccc(C)cc3)c3c(O)nc4sc(CCC)nn4c3=O)c(O)nc2s1 returned AmpC detergent -2%, AmpC inh no detg -39% and Sm TGR block inconclusive.
`COc1ccc(-n2ncc3c(NC(C)(C)CO)ncnc32)cc1` gave AmpC detergent 4% and Sm TGR block 4%.
